Bioassay records: PubChem BioAssay, National Center for Advancing Translational Sciences (NCATS)
A selection: hits, their analogues and other compounds. The true share with any hit is near 7.3%.
NPC1 promoter act: activates the NPC1 promoter; 320,000 compounds, 2.4% hits; Huh7 NPC1 promoter luciferase reporter, 24 h; AID 485313; Potency, µM (doses to about 9.22 µM), most hits filed as activators; also: nearly all actives have a fitted effect of over 60% in size
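Luciferase expression driven by the NPC1 promoter was measured in stably transfected Huh7 cells after a 24 h compound incubation, using a luciferase reagent and a luminescence read.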
FLuc counter: firefly luciferase modulation, counter-screen for miR-21 project | P08659 | purified FLuc, Km substrates, luminescence inhibition | Potency, µM (top dose mostly 57.5 µM), usual class: inhibitors | 360,000 compounds, 6.9% hits | AID 588342; also: nearly all actives have a fitted effect of over 55% in size
Target sequence (P08659 whole entry, looked up): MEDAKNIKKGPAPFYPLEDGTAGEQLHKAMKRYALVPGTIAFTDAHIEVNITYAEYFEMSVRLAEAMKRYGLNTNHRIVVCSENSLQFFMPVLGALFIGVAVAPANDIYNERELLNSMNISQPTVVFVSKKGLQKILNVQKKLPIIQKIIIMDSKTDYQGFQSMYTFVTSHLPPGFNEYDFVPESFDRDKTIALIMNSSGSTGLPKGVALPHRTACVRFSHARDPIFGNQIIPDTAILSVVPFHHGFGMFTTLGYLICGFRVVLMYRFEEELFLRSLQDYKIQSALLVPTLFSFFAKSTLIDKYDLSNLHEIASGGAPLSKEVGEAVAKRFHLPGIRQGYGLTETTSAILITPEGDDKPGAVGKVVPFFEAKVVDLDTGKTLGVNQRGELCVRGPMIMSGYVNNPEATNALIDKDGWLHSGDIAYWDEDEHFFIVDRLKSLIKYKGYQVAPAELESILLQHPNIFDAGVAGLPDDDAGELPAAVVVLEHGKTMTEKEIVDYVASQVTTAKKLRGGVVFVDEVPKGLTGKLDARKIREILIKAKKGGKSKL
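Biochemical qHTS of compounds, final roughly 60 µM downward over six points, against 10 nM purified firefly luciferase using Km concentrations of substrates (10 uM D-luciferin, 10 uM ATP) in Tris acetate pH 7.5 buffer; luminescence output.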
Rab9 promoter act: activators of Rab9 promoter; Huh7 Rab9 promoter-luciferase reporter, luminescence, 24 h; Potency, µM (doses to about 9.22 µM), most hits filed as activators; 320,000 compounds, 2.8% hits; also: nearly all actives have a fitted effect of over 60% in size
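Cell-based reporter: Huh7 stable for Rab9 promoter-driven luciferase, plated in reduced-serum medium with 10% FBS at 1500 cells/well, compound-treated 24 h at 37 °C, luminescence read after 10 min reagent.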
Luc counter: counter-screen: inhibitors of Kinase-Glo firefly luciferase; 200,000 compounds, 0.28% hits; Q27757; Kinase-Glo luciferase, ATP luminescence, 8 min; Potency, µM (series often up to 38.3 µM), most hits filed as inhibitors; AID 1379; also: nearly all actives have a fitted effect of over 60% in size
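Inhibition of Kinase-Glo luciferase light generation was assessed at 10 uM ATP in pH 7.2 imidazole buffer, with luminescence measured after eight minutes at ambient temperature.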
ELG1 genotox: inducers of genotoxicity in HEK293T ELG1-luciferase cells; AID 504466; 330,000 compounds, 1.3% hits; HEK293T ELG1-luciferase reporter, luminescence, 16 h; Potency, µM (series often up to 46 µM), hits mostly activators; also: nearly all actives have a fitted effect of over 60% in size
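Reporter readout depends on ELG1 protein level, which increases with genetic stress. After 16 hr compound exposure at 37 °C, luciferase activity was quantified using ONE-Glo.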
SMN2 splice enh: increases expression of the SMN2 splice variant | HEK293 SMN2-luciferase splicing reporter, luminescence, 30-36 h | Potency, µM (highest dose often 46.1 µM), hits mostly activators | 210,000 compounds, 2.8% hits | AID 1458; also: nearly all actives have a fitted effect of over 55% in size
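HEK293 cells carry an SMN2 […]–luciferase reporter in which exon 7 inclusion puts luciferase in frame. Cells were plated 10-12 h before compound addition, then incubated 30-36 h at 37C. ONE-Glo luminescence was read; sodium butyrate at 4.5 mM final served as control.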
Hits are given with their value; i = inactive; ? = inconclusive; nt = not tested or not shown; [ ] = another dose, or the depositor's remark. Calls follow the shape of the dose curve; as a rule, active = well fitted curve in the direction sought with a large enough effect; inconclusive = small, poorly fitted or top-dose-only effect, or another doubt; inactive = no such curve, though single readings can be large; an effect the other way counts as inactive or inconclusive.

SMILES | NPC1 promoter act | FLuc counter | Rab9 promoter act | Luc counter | ELG1 genotox | SMN2 splice enh
O=C1c2ccccc2C2=Nc3ccccc3SC(c3cccc(F)c3)C12 (centres undefined) | i | i | i | i | i | i
CCOC(C)(C)C | nt | nt | nt | nt | nt | i
Clc1ccc(C2=NNC(=NCc3ccc4c(c3)OCO4)SC2)cc1 | i | 19µM | i | nt | i | nt
O=C(c1ccc(-c2ccc([N+](=O)[O-])cc2Cl)o1)N1CCOCC1 | i | 17µM | ? | i | ? | ?
Cc1oc(C(=O)Nc2ccc(O)cc2)cc1COc1ccccc1 | i | ? | i | i | ? | ?
COc1cccc(NC(=O)CSc2ncc(S(=O)(=O)c3ccc(C)c(C)c3)c(=O)[nH]2)c1 | nt | ? | nt | nt | nt | i
Cc1c(C(=O)NCc2ccc(Cl)cc2)oc2ccc3c(c12)C(=O)CC(C)(C)O3 | nt | ? | nt | nt | nt | i
CCc1nn(CC(=O)NC(C)CC)c(=O)c2cc3occc3n12 (centres undefined) | nt | i | nt | nt | nt | i
NC(=O)C1CC(=O)N(c2ccc(OCc3ccc(Cl)cc3)cc2)C1 (centres undefined) | 2.82µM | 8.49µM | 2.82µM | i | ? | nt
CN(C(=O)c1ccc2c(c1)OCO2)C1(C(=O)NC2CCCC2)CCCCC1 | i | i[2.3 µM] | i | i | i | i
CCc1ccc(/C=N/NC(=O)c2nnn(-c3nonc3N)c2C(C)C)cc1 | i | 2.39µM | i | nt | i | nt
CCc1ccc2oc(C(=O)Nc3nonc3C)c(C)c2c1 | 0.32µM | 2.1µM | 0.63µM | nt | 3.3µM | nt
Cc1cccc(Cn2ccc(NC(=O)c3ccc4c(c3)OCO4)n2)c1 | i | 17µM | i | i | i | i
CCn1ncc(/C=C/C(=O)c2ccccc2)c1C | ? | ? | ? | 10µM | ? | ?
CC1(C)Cc2nc3sc(C(=O)NCCCO)c(N)c3cc2CS1 | ? | 15µM | 3.2µM | i | ? | 14µM
O=C(Nc1cccc(-c2csc(Nc3ccc(Cl)cc3)n2)c1)c1ccccc1 | i | 12µM | i | nt | i | nt
Cc1cc(C)c(OCC(=O)Nc2nc3ccccc3[nH]2)c(C)c1 | i | i | i | i | i | i
Cc1ccc(-c2cc(C(=O)NC3CCCCC3)no2)cc1 | 2.51µM | ? | 3.55µM | nt | i | nt
Cc1ccc(Nc2nnc(SCC3CCCCO3)s2)cc1 (centres undefined) | i | ? | ? | i | i | ?
O=C(Nc1ccc(Nc2ccc3c(c2)C(=O)c2ccccc2C3=O)c2c1C(=O)c1ccccc1C2=O)c1ccccc1 | nt | nt | nt | i[7.66 µM] | nt | i[9.22 µM]
CC(C)n1cnc2c(oc3ccccc32)c1=O | i | 16.9µM | i | nt | i | nt
Cc1nc(NC(=O)c2ccc(Br)o2)sc1C | ? | 7.6µM | ? | ? | i | ?
CCCN(C(=O)CCc1nc(-c2ccc(C)cc2)no1)c1ccc(OCC)cc1 | nt | i | nt | nt | nt | i
CS(=O)(=O)c1ccc2nc(NC(=O)c3ccc(Cn4cc(Br)cn4)o3)sc2c1 | ? | 4.8µM | i | nt | i | nt
Cc1ccccc1CNC(=O)c1cc2cc(S(=O)(=O)N3CCCCC3)ccc2n1C | nt | i | nt | nt | nt | nt
SMILES | NPC1 promoter act | FLuc counter | Rab9 promoter act | Luc counter | ELG1 genotox | SMN2 splice enh
Cc1ccc(C)c(N2CCN(C(=O)C(CC(C)C)NS(=O)(=O)c3ccc4nc(C)sc4c3)CC2)c1 (centres undefined) | nt | i | nt | nt | nt | i
O=C(CNC(=O)c1ccccc1)NCCCSc1ccccc1 | nt | nt | nt | nt | i | nt
CCOC(=O)c1sc(=NC(=O)c2ccc(C)cc2)n(C)c1C | i | ? | ? | i | ? | 22µM
Cc1c(C(=O)Nc2nc3ccccc3[nH]2)oc2ccccc12 | ? | 3µM | 4µM | i | ? | 10µM
Cc1ccc(CSc2ncc(Cl)c(C(=O)Nc3nc4ccc(C)cc4s3)n2)cc1 | nt | i | nt | nt | nt | i
Cn1ccc(C(=O)OCC(=O)c2ccccc2)n1 | i | 27µM | i | nt | ? | nt
CCC(=O)Nc1cccc(-c2nnc(-c3cccc(NC(=O)CC)c3)o2)c1 | i | ? | i | i | i | i
CCOc1ccc(NC(=O)NC2CCCCCCC2)cc1 | 1.8µM | 5.4µM | 3.5µM | nt | 10µM | nt
CCCCCn1c(CCCNC(=O)c2ccc(Cl)cc2)nc2ccccc21 | nt | i | nt | nt | nt | i
CCCn1c2ccccc2c2cnn(CC(=O)N3CCCC(C)C3)c(=O)c21 (centres undefined) | nt | i | nt | nt | nt | nt
